About 7,900 targets were measured; listed, in parts, are those with a hit and a random draw of the rest. About 0.6% of all pairs of compound and target were hits.
Assays:
Experiment in all cases: log2 fold change, soluble protein after heating vs DMSO (PISA); higher = thermal stabilisation; K562 cells, 10 uM, 30 min; active = over 0.2 and 3.5 SD of the protein, either way, in both replicates (recomputed)
[1] = compound: CC1=C(C=C(C=C1)NC(=O)C2=CC(=CC=C2)C(C)(C)C#N)NC3=CC4=C(C=C3)N=CN(C4=O)C
Procedure, shortened: (§1)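 K562 cells at 2×10^6 cells/mL were given 10 μM compound for 30 min. Aliquots then went through 3 min of heating across 48°C-58°C, were pooled, and were extracted in PBS with 0.5% NP-40 at 4°C, and the supernatant after 21,000xg for 90 min was quantified by TMTpro 16plex LC-MS/MS with channel sums equalised. Thermal stability relative to control samples, from duplicates, is given as log2 fold change.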

[2] = compound: CC1=C(C=C(C=C1)NC(=O)C2=CC(=CC=C2)N(C)C)NC(=O)C3=CC=C(C=C3)O
Procedure, shortened: as §1

[3] = compound: CC1=CC=C(C=C1)SC2=C3C=C(SC3=CN=C2)C(=O)N
Procedure, shortened: as §1

[4] = compound: CC1=NC(=CC=C1)C2=C(N=C(N2)C(C)(C)C)C3=CC4=NC=CN=C4C=C3
Procedure, shortened: as §1

Nexturastat A = compound: CCCCN(Cc1ccc(C(=O)NO)cc1)C(=O)Nc1ccccc1 [Nexturastat A]
Procedure, shortened: as §1

vemurafenib = compound: CCCS(=O)(=O)Nc1ccc(F)c(C(=O)c2c[nH]c3ncc(-c4ccc(Cl)cc4)cc23)c1F [vemurafenib]
Procedure, shortened: as §1

[5] = compound: CCCS(=O)(=O)Nc1ccc(F)c(C(=O)c2c[nH]c3ncc(Cl)cc23)c1F
Procedure, shortened: as §1

[6] = compound: CCCc1cc(C)[nH]c(=O)c1CNC(=O)c1cc(-c2ccnc(N3CCN(C)CC3)c2)cc2c1cnn2C(C)C
Procedure, shortened: as §1

givinostat = compound: CCN(CC)Cc1ccc2cc(COC(=O)Nc3ccc(C(=O)NO)cc3)ccc2c1 [givinostat]
Procedure, shortened: as §1

barasertib = compound: CCN(CCCOc1ccc2c(Nc3cc(CC(=O)Nc4cccc(F)c4)[nH]n3)ncnc2c1)CCOP(=O)(O)O [barasertib]
Procedure, shortened: as §1

Measured: log2 fold change

DYRK1A isoform 2 (UniProt Q13627)
inactive: [1] -0.025 | [2] 0.061 | [3] 0.003 | [4] -0.005 | Nexturastat A -0.032 | vemurafenib -0.021 | [5] -0.024 | [6] -0.019 | givinostat 0.038 | barasertib 0.004

EIF4G1 isoform 8 (UniProt Q04637)
inactive: [1] -0.028 | [2] -0.011 | [3] 0.004 | [4] 0.006 | Nexturastat A 0.169 | vemurafenib 0.013 | [5] 0.028 | [6] 0.119 | givinostat 0.057 | barasertib 0.067

EVC2 (UniProt Q86UK5)
inactive: [1] -0.263 | [2] -0.146 | [3] -0.006 | [4] -0.018 | Nexturastat A 0.046 | vemurafenib -0.073 | [5] -0.054 | [6] 0.16 | givinostat 0.06 | barasertib -0.064

FAM118B (UniProt Q9BPY3)
inactive: [1] 0 | [2] 0.03 | [3] 0.037 | [4] 0.055 | Nexturastat A 0.099 | vemurafenib 0.048 | [5] 0.003 | [6] 0.044 | givinostat 0.063 | barasertib 0.093

EXOC1 (UniProt Q9NV70)
inactive: [1] -0.026 | [2] -0.01 | [3] 0.019 | [4] 0.027 | Nexturastat A 0.115 | vemurafenib -0.023 | [5] 0.028 | [6] 0.08 | givinostat 0.07 | barasertib 0.082

EEF1D isoform 2 (UniProt P29692)
inactive: [1] 0.039 | [2] -0.034 | [3] -0.012 | [4] -0.003 | Nexturastat A 0.029 | vemurafenib -0.044 | [5] 0.049 | [6] -0.004 | givinostat 0.038 | barasertib 0.02

DBNL isoform 3 (UniProt Q9UJU6)
inactive: [1] -0.051 | [2] -0.019 | [3] 0.011 | [4] 0.113 | Nexturastat A -0.082 | vemurafenib 0.07 | [5] 0.1 | [6] -0.006 | givinostat 0.036 | barasertib 0.045

DCAF10 (UniProt Q5QP82)
inactive: [1] -0.024 | [2] 0.121 | [3] -0.015 | [4] -0.009 | Nexturastat A 0.012 | vemurafenib -0.044 | [5] 0.002 | [6] -0.121 | givinostat -0.094 | barasertib -0.006

FAM122A (UniProt Q96E09)
Chain of UniProt Q96E09 (Q96E09 whole entry, looked up): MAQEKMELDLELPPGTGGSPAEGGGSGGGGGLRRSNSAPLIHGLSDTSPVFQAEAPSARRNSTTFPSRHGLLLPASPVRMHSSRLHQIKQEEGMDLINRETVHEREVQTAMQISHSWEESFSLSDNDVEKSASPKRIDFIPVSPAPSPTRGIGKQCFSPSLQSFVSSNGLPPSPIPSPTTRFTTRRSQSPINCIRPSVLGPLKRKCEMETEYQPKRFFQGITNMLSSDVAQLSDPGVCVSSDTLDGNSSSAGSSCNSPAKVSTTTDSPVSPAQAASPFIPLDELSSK
inactive: [1] -0.01 | [2] -0.005 | [3] 0.045 | [4] -0.006 | Nexturastat A 0.107 | vemurafenib -0.017 | [5] 0.095 | [6] 0.026 | givinostat 0.064 | barasertib -0.016

ELOC (UniProt Q15369)
inactive: [1] 0.016 | [2] -0.034 | [3] 0.008 | [4] 0.001 | Nexturastat A -0.027 | vemurafenib 0.017 | [5] 0.031 | [6] 0 | givinostat -0.035 | barasertib 0.026

DYNC1I2 isoform 5 (UniProt Q13409)
inactive: [1] -0.008 | [2] -0.03 | [3] -0.006 | [4] 0.028 | Nexturastat A 0.043 | vemurafenib -0.009 | [5] 0.005 | [6] -0.007 | givinostat -0.005 | barasertib -0.013

DNTTIP2 (UniProt Q5QJE6)
inactive: [1] 0.033 | [2] 0.028 | [3] -0.087 | [4] -0.061 | Nexturastat A 0.151 | vemurafenib -0.015 | [5] -0.064 | [6] -0.1 | givinostat 0.057 | barasertib -0.062

DOHH (UniProt Q9BU89)
Chain of UniProt Q9BU89 (Q9BU89 whole entry, looked up): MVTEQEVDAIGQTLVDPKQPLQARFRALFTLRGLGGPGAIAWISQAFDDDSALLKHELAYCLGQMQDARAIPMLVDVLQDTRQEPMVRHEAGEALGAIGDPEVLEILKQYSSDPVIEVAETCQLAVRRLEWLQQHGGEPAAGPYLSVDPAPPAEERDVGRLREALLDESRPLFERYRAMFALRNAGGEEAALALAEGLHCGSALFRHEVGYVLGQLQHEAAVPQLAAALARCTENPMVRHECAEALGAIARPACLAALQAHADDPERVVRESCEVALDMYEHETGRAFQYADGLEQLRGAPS
inactive: [1] 0.083 | [2] -0.069 | [3] 0.084 | [4] -0.091 | Nexturastat A -0.144 | vemurafenib 0.001 | [5] -0.059 | [6] -0.063 | givinostat -0.068 | barasertib -0.274

DUS3L (UniProt Q96G46)
inactive: [1] 0.064 | [2] -0.015 | [3] -0.01 | [4] 0.017 | Nexturastat A -0.023 | vemurafenib 0.042 | [5] 0.031 | [6] 0.036 | givinostat -0.004 | barasertib 0.021

EIF4E isoform 2 (UniProt P06730)
Chain of UniProt P06730 (P06730 whole entry, looked up): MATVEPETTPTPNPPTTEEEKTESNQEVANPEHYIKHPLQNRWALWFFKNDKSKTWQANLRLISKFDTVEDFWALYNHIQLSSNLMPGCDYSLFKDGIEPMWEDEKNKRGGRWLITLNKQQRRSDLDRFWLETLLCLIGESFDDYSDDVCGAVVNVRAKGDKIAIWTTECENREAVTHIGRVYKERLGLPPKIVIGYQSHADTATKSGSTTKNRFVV
inactive: [1] 0.044 | [2] -0.035 | [3] 0.008 | [4] 0.02 | Nexturastat A -0.078 | vemurafenib 0.078 | [5] 0.109 | [6] -0.086 | givinostat 0.012 | barasertib -0.07

DAB2 (UniProt P98082)
inactive: [1] 0.016 | [2] 0.015 | [3] -0.03 | [4] -0.046 | Nexturastat A 0.058 | vemurafenib -0.033 | [5] 0.064 | [6] 0.036 | givinostat 0.109 | barasertib 0.072

DDX4 (UniProt Q9NQI0)
Chain of UniProt Q9NQI0 (Q9NQI0 whole entry, looked up): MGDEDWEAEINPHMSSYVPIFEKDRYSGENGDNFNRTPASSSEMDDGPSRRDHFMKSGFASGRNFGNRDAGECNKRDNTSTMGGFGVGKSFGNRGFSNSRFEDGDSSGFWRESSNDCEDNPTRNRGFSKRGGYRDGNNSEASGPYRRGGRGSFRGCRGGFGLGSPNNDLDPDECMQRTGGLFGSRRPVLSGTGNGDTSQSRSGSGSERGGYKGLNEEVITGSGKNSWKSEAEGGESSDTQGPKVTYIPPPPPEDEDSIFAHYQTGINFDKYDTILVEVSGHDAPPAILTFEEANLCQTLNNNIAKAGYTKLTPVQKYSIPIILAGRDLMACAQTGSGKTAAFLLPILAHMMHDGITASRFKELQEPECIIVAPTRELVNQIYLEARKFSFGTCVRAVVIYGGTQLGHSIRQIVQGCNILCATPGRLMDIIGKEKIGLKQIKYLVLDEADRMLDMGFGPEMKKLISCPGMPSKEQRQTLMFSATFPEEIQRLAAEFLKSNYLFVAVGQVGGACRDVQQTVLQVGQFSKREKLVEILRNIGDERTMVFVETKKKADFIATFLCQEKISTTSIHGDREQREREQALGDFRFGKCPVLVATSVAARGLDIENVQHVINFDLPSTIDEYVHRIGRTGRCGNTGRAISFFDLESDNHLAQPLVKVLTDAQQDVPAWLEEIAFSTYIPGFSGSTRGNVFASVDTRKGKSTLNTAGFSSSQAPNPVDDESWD
inactive: [1] -0.451 | [2] 0.035 | [3] -0.328 | [4] -0.336 | Nexturastat A 0.263 | vemurafenib -0.569 | [5] -0.447 | [6] 0.327 | givinostat 0.271 | barasertib -0.094

DDX11 (UniProt Q96FC9)
Chain of UniProt Q96FC9 (Q96FC9 whole entry, looked up): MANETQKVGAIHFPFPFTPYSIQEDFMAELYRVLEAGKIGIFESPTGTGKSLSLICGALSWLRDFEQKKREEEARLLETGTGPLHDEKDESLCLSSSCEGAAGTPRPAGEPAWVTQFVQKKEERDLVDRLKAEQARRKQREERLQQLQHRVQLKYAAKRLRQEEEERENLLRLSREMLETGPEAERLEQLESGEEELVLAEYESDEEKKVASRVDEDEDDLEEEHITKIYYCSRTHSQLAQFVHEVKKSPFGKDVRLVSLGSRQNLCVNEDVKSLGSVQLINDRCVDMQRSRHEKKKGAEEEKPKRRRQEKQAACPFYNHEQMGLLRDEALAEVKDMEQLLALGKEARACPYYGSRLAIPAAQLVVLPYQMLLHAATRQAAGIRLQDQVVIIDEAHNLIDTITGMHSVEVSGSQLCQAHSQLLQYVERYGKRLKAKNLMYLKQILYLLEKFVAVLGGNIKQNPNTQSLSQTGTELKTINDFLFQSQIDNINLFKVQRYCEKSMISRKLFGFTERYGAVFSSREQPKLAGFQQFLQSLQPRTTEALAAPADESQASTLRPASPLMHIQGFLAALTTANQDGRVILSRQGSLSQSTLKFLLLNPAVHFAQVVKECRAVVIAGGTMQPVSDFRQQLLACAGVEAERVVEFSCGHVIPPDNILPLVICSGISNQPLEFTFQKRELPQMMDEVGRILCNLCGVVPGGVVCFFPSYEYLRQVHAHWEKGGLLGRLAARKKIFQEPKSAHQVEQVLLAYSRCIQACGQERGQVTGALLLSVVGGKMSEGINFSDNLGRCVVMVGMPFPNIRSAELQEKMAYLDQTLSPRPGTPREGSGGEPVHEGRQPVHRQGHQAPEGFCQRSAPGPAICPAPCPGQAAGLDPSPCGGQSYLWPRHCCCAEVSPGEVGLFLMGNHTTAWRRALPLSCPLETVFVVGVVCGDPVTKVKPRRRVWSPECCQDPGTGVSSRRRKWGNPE
inactive: [1] -0.04 | [2] 0.052 | [3] -0.035 | [4] 0.043 | Nexturastat A -0.011 | vemurafenib -0.072 | [5] 0 | [6] -0.006 | givinostat -0.029 | barasertib 0.125

CTNNB1 (UniProt P35222)
inactive: [1] -0.118 | [2] -0.018 | [3] 0.09 | [4] -0.028 | Nexturastat A 0.172 | vemurafenib -0.22 | [5] -0.002 | [6] -0.134 | givinostat 0.129 | barasertib 0.04

EPHB4 (UniProt P54760)
Chain of UniProt P54760 (P54760 whole entry, looked up): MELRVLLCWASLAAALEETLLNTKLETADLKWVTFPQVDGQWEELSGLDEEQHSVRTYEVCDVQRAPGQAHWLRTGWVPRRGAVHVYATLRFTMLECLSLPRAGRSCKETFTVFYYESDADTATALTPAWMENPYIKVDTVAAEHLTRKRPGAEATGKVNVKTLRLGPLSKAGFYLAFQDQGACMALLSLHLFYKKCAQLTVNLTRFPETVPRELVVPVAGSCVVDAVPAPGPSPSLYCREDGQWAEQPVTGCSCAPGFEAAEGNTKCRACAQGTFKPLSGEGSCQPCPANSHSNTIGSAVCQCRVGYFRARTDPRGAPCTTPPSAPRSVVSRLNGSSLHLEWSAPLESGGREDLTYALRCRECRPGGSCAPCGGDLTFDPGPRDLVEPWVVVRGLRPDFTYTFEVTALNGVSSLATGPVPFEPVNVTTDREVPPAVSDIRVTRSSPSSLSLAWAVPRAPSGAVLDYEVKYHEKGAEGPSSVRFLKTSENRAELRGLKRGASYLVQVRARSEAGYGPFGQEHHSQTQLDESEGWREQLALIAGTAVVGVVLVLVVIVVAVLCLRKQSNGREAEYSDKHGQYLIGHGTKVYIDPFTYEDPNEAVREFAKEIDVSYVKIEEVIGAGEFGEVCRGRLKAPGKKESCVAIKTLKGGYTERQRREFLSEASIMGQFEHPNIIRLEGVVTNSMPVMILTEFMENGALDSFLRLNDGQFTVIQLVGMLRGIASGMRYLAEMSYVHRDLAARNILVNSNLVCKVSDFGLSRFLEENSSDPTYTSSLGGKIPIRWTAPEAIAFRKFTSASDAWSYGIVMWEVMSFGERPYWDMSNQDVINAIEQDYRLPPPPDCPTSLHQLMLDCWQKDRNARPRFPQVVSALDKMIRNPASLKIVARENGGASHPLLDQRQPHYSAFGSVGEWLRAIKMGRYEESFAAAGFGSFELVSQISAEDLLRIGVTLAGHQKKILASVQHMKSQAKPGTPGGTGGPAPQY
inactive: [1] 0.057 | [2] -0.07 | [3] 0.392 | [5] -0.126 | [6] 0.001

DHCR7 (UniProt Q9UBM7)
inactive: [1] -0.037 | [2] -0.028 | [3] -0.055 | [4] 0.023 | Nexturastat A 0.104 | vemurafenib 0.011 | [5] 0.039 | [6] 0.139 | barasertib 0.204
active: givinostat 0.808

FAM118A (UniProt Q9NWS6)
Chain of UniProt Q9NWS6 (Q9NWS6 whole entry, looked up): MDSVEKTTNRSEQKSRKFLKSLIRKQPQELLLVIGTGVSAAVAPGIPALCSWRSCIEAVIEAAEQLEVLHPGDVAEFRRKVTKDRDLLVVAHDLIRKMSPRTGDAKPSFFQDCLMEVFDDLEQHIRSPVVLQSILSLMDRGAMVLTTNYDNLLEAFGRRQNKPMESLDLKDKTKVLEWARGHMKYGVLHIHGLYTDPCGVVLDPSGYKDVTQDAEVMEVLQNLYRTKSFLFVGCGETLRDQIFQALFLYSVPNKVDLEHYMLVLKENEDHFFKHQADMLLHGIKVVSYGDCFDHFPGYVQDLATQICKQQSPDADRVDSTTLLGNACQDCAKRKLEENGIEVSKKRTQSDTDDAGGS
inactive: [1] 0.057 | [2] 0.086 | [3] 0.101 | [4] -0.163 | Nexturastat A -0.031 | vemurafenib 0.182 | [5] 0.114 | [6] -0.016 | barasertib 0.112

EIF4G3 isoform 3 (UniProt O43432)
inactive: [1] -0.024 | [2] 0.01 | [3] 0 | [4] -0.015 | vemurafenib 0.047 | [5] 0.002 | [6] 0.067 | givinostat 0.08 | barasertib 0.059

EXOC7 (UniProt Q9UPT5)
Chain of UniProt Q9UPT5 (Q9UPT5 whole entry, looked up): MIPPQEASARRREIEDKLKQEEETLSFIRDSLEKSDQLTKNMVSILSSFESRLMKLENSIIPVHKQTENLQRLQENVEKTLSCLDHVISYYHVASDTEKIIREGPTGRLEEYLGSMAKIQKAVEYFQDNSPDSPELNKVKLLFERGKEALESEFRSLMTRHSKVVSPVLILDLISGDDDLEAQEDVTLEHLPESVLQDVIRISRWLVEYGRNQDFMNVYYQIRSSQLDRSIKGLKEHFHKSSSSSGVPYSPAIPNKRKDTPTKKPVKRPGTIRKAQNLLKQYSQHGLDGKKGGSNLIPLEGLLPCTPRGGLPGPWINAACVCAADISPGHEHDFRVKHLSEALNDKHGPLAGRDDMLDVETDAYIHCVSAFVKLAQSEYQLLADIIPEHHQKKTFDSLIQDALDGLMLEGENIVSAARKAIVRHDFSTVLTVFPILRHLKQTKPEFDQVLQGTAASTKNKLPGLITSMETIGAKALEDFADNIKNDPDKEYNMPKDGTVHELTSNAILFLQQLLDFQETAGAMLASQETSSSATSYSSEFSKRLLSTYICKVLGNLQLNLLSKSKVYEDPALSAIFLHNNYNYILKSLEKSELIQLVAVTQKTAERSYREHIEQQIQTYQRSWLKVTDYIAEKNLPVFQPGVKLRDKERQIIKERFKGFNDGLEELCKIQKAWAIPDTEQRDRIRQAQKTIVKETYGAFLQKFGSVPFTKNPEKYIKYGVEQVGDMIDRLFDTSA
inactive: [1] -0.116 | [2] -0.057 | [3] -0.014 | [4] -0.05 | Nexturastat A 0.065 | vemurafenib 0.032 | [5] 0.07 | [6] 0.079 | givinostat 0.09 | barasertib 0.036

CTSA (UniProt P10619)
inactive: [1] -0.033 | [2] 0.011 | [3] -0.02 | [4] 0.003 | Nexturastat A -0.016 | vemurafenib -0.013 | [5] -0.039 | [6] -0.047 | givinostat 0.117 | barasertib 0

CWF19L2 (UniProt Q2TBE0)
inactive: [1] -0.048 | [2] 0.046 | [3] 0.166 | [4] -0.038 | [5] -0.057 | givinostat 0.035

FAM241A (UniProt Q8N8J7)
Chain of UniProt Q8N8J7 (Q8N8J7 whole entry, looked up): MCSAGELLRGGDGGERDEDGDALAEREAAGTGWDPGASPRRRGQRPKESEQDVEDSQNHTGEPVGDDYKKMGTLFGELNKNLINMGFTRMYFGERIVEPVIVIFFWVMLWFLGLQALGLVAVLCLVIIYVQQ
inactive: [2] -0.012 | [3] -0.031 | [4] -0.028 | vemurafenib -0.083 | [5] 0.015 | [6] -0.009 | givinostat -0.037 | barasertib 0.06
active: [1] 0.536

DCAF16 (UniProt Q9NXF7)
Chain of UniProt Q9NXF7 (Q9NXF7 whole entry, looked up): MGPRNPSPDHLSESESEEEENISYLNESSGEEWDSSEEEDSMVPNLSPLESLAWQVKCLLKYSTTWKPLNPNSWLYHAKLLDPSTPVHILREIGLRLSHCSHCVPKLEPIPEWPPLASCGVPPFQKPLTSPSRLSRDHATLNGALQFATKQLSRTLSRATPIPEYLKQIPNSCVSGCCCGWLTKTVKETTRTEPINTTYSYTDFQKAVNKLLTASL
inactive: [1] -0.036 | [2] -0.013 | [3] 0.059 | [4] -0.015 | Nexturastat A 0.063 | vemurafenib 0.151 | [5] 0.185 | [6] 0.042 | givinostat -0.016 | barasertib 0.024

From the supplement of paper PMC10849652
